Compound activity deposited in PubChem by several laboratories.
MLLE-PAM2 inh: inhibitors of PABP1 MLLE–PAM2 peptide binding, primary screen, biochemical, fluorescence polarization, FITC-PAM2, GST-MLLE. inhibition, % at 20 µM. Polyadenylate-binding protein 1 (Homo sapiens), P11940. AID 588489, 2011. hit rate 0.36% among 360,000; in the data active = inhibition above about 35%, passing the limit was not always enough;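 also: plate controls were DMSO wells with GST-MLLE for no effect and wells lacking GST-MLLE protein for full effect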
PABP FP inh: PABP poly(A) RNA binding inhibitors, primary screen, biochemical, fluorescence polarization, uHTS; calls only at 35 µM; hit rate 1% among 290,000;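 also: calls also rest on retests at 20 µM and on dose response follow-up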
eIF4H inh: human eIF4H binding inhibitors, primary screen, translation initiation inhibitor project, biochemical, uHTS, fluorescence polarization; Eukaryotic translation initiation factor 4H (Homo sapiens), Q15056; eIF4H fluorescence polarization binding assay; inhibition, % at 35 µM; hit rate 0.94% among 290,000;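 also: calls also rest on retests at 20 µM and on dose response follow-up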
MEX-5 binding: MEX-5 zinc finger RNA-binding disruptors – biochemical, C. elegans, fluorescence polarization, MLPCN library, primary screen; Zinc finger protein mex-5 (Caenorhabditis elegans), Q9XUB2; MEX-5/FITC-TCR2 RNA binding; active compounds read low; activity score (negative = inhibition of binding), % at 10 µM; hit rate 0.38% among 300,000; AID 1832, 2009;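 active = inhibition past about -25% in most replicates, and total fluorescence under double the plate's negative control median, limit read from the data; inconclusive = replicates evenly split on the limit, or fluorescence at least double controls; inactive = too little inhibition in most replicates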;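 also: 0% = DMSO and -100% = 5 µM competing unlabeled TCR2 RNA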
EBV gp42 block: Epstein-Barr virus gp42 inhibitors, primary screen, biochemical, uHTS, fluorescence polarization. inhibition, % (tested at 21.74 µM). Glycoprotein 42 (Epstein-Barr virus (strain AG876)), Q1HVG2. hit rate 0.42% among 220,000. Fluorescence polarization binding assay, mP read-out; in the data active = inhibition above about 50%
Target sequence (Q1HVG2 whole entry, looked up): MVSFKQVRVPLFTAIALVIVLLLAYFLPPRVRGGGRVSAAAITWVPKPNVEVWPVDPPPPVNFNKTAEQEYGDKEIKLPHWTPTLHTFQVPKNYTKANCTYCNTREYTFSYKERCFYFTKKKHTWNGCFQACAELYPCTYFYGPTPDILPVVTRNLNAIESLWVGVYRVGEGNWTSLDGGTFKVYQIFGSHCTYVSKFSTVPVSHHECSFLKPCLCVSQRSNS
Active calls of the source: *; i = inactive; ? = inconclusive; · = no result shown; + = active, no number. Most compounds without a hit are left out; they make up all but 1.8% or so of the library. Unless noted, no rule for the calls is given here.

SMILES	MLLE-PAM2 inh	PABP FP inh	eIF4H inh	MEX-5 binding	EBV gp42 block
CC1(C)OC(=O)C(=Cc2ccc[nH]2)C(=O)O1	-5.7	i	-4.5	0.1	-6.9
CCc1ccccc1NC(=O)C1CCCN(c2ncnc3onc(-c4ccc(F)cc4)c23)C1 (stereo not drawn)	2.0	i	3.8	0.5	·
Cc1cc(C)cc(Nc2ccc(C(=O)O)cc2N)c1	13.1	+	53.6*	0.6	-2.5
CCc1ccc(NC(=O)c2ccc3c(c2)C(=O)N(Cc2ccco2)C3=O)cc1	15.6	+	56.7*	-1.8	-12.6
O=Cc1cnc(N2CCCCC2)s1	6.1	i	0.6	0.7	111.5*
COC(=O)CCC(=O)OC1(C)C(=O)C2=CN(c3ccc(OC)cc3)C(c3ccc(OC)cc3)=CC2=C(Br)C1=O (stereo not drawn)	-26.7	·	·	-6.2	·
CC(C)NC(=O)CCCc1ccccc1	2.1	i	-13.9	1.3	-11.9
COc1ccc(C(=O)/C=C/Nc2ccc([N+](=O)[O-])cc2C)c(OC)c1	-35.3	i	38.1	?	-20.2
CCn1c(N)c(C(=O)NC2CCCCC2)sc1=S	41.8*	i	1.9	0.9	12.1
CCOC(=O)C1=NNC(C(=O)c2ccc(Cl)cc2)C1c1ccc(OC)cc1 (stereo not drawn)	12.2	i	-0.7	2.0	82.2*
CCCCC[C@H](O)/C=C/[C@H]1C=CC(=O)[C@@H]1C/C=C\CCCC(=O)O	·	+	94.0	·	-5.5
CC(C)(C)NC(=O)Cn1nnc(-c2cccs2)n1	12.1	+	65.4*	-0.1	-19.5
CC(C)NC(=O)c1cc(C2CCCCN2S(=O)(=O)c2cccc3cccnc23)on1 (stereo not drawn)	10.4	·	·	·	·
Cc1cc2cc(CNC(=O)c3ccc4c(c3)OCO4)ccc2n1C	56.1*	+	61.2*	-0.5	-0.6
CCc1nc(SCC(=O)O)c(C#N)c2c1CCCC2	13.2	i	5.1	-1.3	-20.7
COc1ccc(NS(=O)(=O)c2ccc(F)c(Cl)c2)cn1	46.7*	?	?	-12.9	·
O=C1[C@H]2[C@@H](c3ccccc3)N[C@]3(CCCN(Cc4ccc(Br)cc4)C3=O)[C@H]2C(=O)N1Cc1ccccc1	6.8	·	·	·	·
CC1(Oc2ccc(-n3ccnc3)cc2)CCN(Cc2cccn2-c2nccs2)C1 (stereo not drawn)	13.7	·	·	·	·
COC(=O)c1ccc2nc(-c3ccco3)c(Cc3ccccc3)n2c1	3.0	·	·	·	·
COC(=O)c1cc(NC(=O)c2ccccc2)c(=O)oc1C/C=N\OCc1ccc(Cl)cc1Cl	-34.6	+	72.1*	-1.3	-72.1
CC(=O)Nc1ccc(N/C=C2/CCCC2=O)cc1	-7.4	i	-4.3	-3.3	-23.3
Cc1cc(C)c(NC(=O)COC(=O)c2cccc3c2C(=O)c2ccccc2C3=O)c(C)c1	8.4	i	1.0	1.9	-10.2
CCCCOc1ccc(S(=O)(=O)NC(=O)C2(C)CCN2C(=O)Cc2cccs2)cc1 (stereo not drawn)	2.6	·	·	·	·
COc1ccc2nc(C)cc(N3CCN(c4ccccc4)CC3)c2c1	-2.8	i	-4.7	2.0	·
COc1cccc(-c2cnc3c(NC(C)=O)cc(-c4ccc(C(=O)NC5CC5)cc4)cn23)c1	0.6	·	·	·	·
SMILES	MLLE-PAM2 inh	PABP FP inh	eIF4H inh	MEX-5 binding	EBV gp42 block
CC(C)[C@H](NC(=O)[C@@H]1Cc2c([nH]c3ccccc23)C2c3ccccc3C(=O)N21)C(=O)N1CCC[C@H]1C(=O)O (stereo partly drawn)	0.2	·	·	·	·
Cc1ccc(N2C(=N)/C(=C3/Nc4ccccc4S3)C(c3ccccc3)C2=O)cc1 (stereo not drawn)	4.2	+	84.0*	·	0.2
N=c1c(S(=O)(=O)c2ccc(Br)cc2)cc2c(=O)n3ccccc3nc2n1Cc1ccccc1	70.2	i	39.2	0.4	·
OC[C@H]1O[C@@H](n2cnc3c(Nc4ccccc4)ncnc32)[C@H](O)[C@@H]1O	3.0	+	+	0.3	-4.1
N#C/C(=C\c1cn(CC(=O)N2CCCCC2)c2ccccc12)C(=O)NCc1ccc2c(c1)OCO2	-6.0	+	62.2*	2.4	-65.2
O=c1c2c([nH]c3ccccc13)CCCC2	-2.9	i	1.7	0.6	-21.5
Cn1c(=O)oc2cc(S(=O)(=O)NCc3cccnc3)ccc21	2.2	+	65.3	-11.3	-21.6
Cc1sc2ncnc(SCC#N)c2c1C	-5.8	i	36.6*	-2.0	-9.8
Cc1cc(C)n2nc(SCc3cc(=O)oc4ccc5ccccc5c34)nc2n1	40.2*	i	28.6	3.6	7.9
COc1ccc(NC(=O)COC(=O)CCNS(=O)(=O)c2ccccc2)cc1OC	-19.1	+	+	1.2	-9.8
CN1CCc2c(sc3c2C(=O)NC(c2cn(Cc4ccccc4)c4ccccc24)N3)C1 (stereo not drawn)	-102.6	i	46.1	-2.3	-2.5
C=CCNC(=S)Nc1cc(Cl)ccc1OC	3.1	i	11.0	-39.6*	-12.5
COCCCNC(=O)c1cccn2c(=O)c3cc4ccccc4cc3nc12	36.0	+	20.4	-14.0	24.6
OCc1ccccc1SSc1ccccc1CO	40.6*	·	·	1.5	·
COCCOC(=O)C(C#N)c1nc2ccccc2nc1N1CCN(Cc2ccccc2)CC1 (stereo not drawn)	13.2	i	36.9	-7.1	-2.8
COc1cc(/C=C/C(=O)Nc2nnc(CC(C)(C)C)s2)cc(OC)c1OC	43.5*	i	-3.6	-1.7	-27.2
O=C(O)c1ccc2c(c1)C(=O)N(Cc1ccco1)C2=O	-2.2	i	3.5	1.1	·
COc1cc(C2c3c(oc4ccccc4c3=O)C(=O)N2Cc2ccco2)ccc1O (stereo not drawn)	0.8	i	-2.3	-1.8	-11.2
CCCOC(=O)c1cc(-c2ccc(/C=C3/C(=O)N(C)C(=O)C(C#N)=C3C)o2)ccc1Cl	-1.9	·	·	·	·
CCOC(=O)CSC1=N/C(=C\c2cc(OC)c(OC)c(OC)c2)C(=O)N1C	42.0*	i	-2.2	-0.5	-6.2
Cc1c(C(=O)NCc2ccco2)sc(=O)n1Cc1ccc(S(C)(=O)=O)cc1	0.5	·	·	·	·
C=CCc1cccc(/C=N/c2ncccc2O)c1O	1.4	+	70.5*	-8.1	3.8
COc1ccccc1C#Cc1cnc2c(c1)C(=O)N([C@H](C)CO)C[C@@H](C)[C@@H](CN(C)C(=O)c1ccc3c(c1)OCO3)O2	-13.8	·	·	·	·
CCc1nc2ccc(C(=O)Nc3cccc(OCC(=O)N(C)C)c3)cn2c1N(CCC(C)C)CCN(C)C	1.8	·	·	·	·
COc1cc(/C=N/Nc2nc(=O)[nH]nc2C)cc([N+](=O)[O-])c1O	11.6	i	-1.7	-78.7*	-2.8
